Compound activity deposited in PubChem by National Center for Advancing Translational Sciences (NCATS).
G9a inh-1: inhibitors of human histone lysine methyltransferase G9a; Q96KQ7; G9a H3K9 monomethylation, AlphaScreen, 2 h; Potency, µM (titrated, usually from 102 µM), hits mostly inhibitors; 8.8% of 350,000 active; AID 504332; note: nearly all actives have a fitted effect of over 75% in size
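Quantitative HTS format: methyltransferase activity on a biotin-tagged H3K9 peptide is measured by AlphaScreen, using a rabbit anti-monomethyl-H3K9 antibody with streptavidin donor and anti-IgG acceptor beads. Final levels are 20 nM enzyme, 500 nM peptide, 20 uM SAM; 2 h RT.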
BAZ2B inh: inhibitors of human BAZ2B bromodomain; Q9UIF8; AlphaScreen BAZ2B-H3K14Ac peptide displacement; Potency, µM (highest dose often 114 µM), usual class: inhibitors; 4.4% of 360,000 active; note: nearly all actives have a fitted effect of over 60% in size
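BAZ2B 50 nM plus b-H3(5-23)K14Ac 50 nM, PBS pH 7.4/0.01% Tween-20, 30 min RT; compound added (max 110 uM), 30 min RT; streptavidin donor/Ni-chelate acceptor beads 10 ug/mL final, 20 min dark; AlphaScreen read.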
L3MBTL1 inh: blocks human L3MBTL1 | AlphaScreen L3MBTL1–H3K9me1 peptide binding | Potency, µM (series often up to 57.1 µM), most hits filed as inhibitors | 0.66% of 230,000 active | Q9Y468; note: nearly all actives have a fitted effect of over 60% in size
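L3MBTL1 (50 nM) pre-complexed 30 min with biotinylated H3(1-15)K9me1 peptide (75 nM), then compounds added for 30 min at room temperature; AlphaScreen streptavidin donor/nickel chelate acceptor beads (10 ug/mL final) read after 30 min dark incubation.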
GLS inh: inhibitors of human glutaminase (GLS); O94925; GLS enzymatic activity, qHTS titration; Potency, µM (series often up to 45.5 µM), most hits filed as inhibitors; 0.21% of 410,000 active
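hKGA in 45 mM KH2PO4 (pH 8.2), 0.02% Tween-20 with compound, then 1mM L-Glutamine (stock as added) plus glutamate oxidase/HRP/Amplex red coupling mix. Fluorescence read initially and after 30 min at RT; signal change reflects glutamate formation.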
JMJD2A Tudor: blocks the human JMJD2A Tudor domain; Potency, µM (titrated, usually from 114 µM), hits mostly inhibitors; AlphaScreen JMJD2A-Tudor / H3K4me3 peptide binding; 4.4% of 390,000 active; note: nearly all actives have a fitted effect of over 50% in size
HP1b binding inh: blocks HP1-beta chromodomain binding to methylated histone tails; P83916; AlphaScreen HP1-beta / biotin-H3K9me3 peptide binding; Potency, µM (titrated, usually from 114 µM), most hits filed as inhibitors; 0.56% of 390,000 active; AID 540317; note: nearly all actives have a fitted effect of over 70% in size
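AlphaScreen: HP1-beta (50 nM) preformed 30 min with biotin-H3(1-18)K9me3 peptide (50 nM) in PBS pH 7.4, 0.01% Tween-20. Compound added for 30 min at RT, then streptavidin donor/nickel chelate acceptor beads (10 ug/mL) for 30 min.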
JMJD2E inh: JMJD2E (human) demethylase inhibition, confirmation. Potency, µM (highest dose often 56.8 µM), actives largely listed as inhibitors. Recombinant JMJD2E, FDH-coupled NADH fluorescence (FDH is formaldehyde dehydrogenase). shares compounds with JMJD2A Tudor. 93% of 140 active
Target sequence (B2RXH2 1-337 limits assumed): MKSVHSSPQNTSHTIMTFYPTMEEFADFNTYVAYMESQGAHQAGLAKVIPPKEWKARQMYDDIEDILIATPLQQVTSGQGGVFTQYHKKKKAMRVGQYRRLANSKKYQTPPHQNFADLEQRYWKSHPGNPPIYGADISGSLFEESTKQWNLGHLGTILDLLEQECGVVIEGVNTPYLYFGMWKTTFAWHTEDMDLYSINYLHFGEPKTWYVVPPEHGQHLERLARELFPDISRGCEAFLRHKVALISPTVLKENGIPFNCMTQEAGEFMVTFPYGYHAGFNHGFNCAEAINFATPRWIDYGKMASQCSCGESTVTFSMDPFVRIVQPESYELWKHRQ
FDH inh: blocks Pseudomonas putida formaldehyde dehydrogenase, flagging JMJD2E artifacts; shares compounds with JMJD2A Tudor; FDH enzyme assay, NADH fluorescence kinetic; Potency, µM (highest dose often 56.7 µM), usual class: inhibitors; 10% of 140 active; AID 2680
Target sequence (P46154 whole entry, looked up): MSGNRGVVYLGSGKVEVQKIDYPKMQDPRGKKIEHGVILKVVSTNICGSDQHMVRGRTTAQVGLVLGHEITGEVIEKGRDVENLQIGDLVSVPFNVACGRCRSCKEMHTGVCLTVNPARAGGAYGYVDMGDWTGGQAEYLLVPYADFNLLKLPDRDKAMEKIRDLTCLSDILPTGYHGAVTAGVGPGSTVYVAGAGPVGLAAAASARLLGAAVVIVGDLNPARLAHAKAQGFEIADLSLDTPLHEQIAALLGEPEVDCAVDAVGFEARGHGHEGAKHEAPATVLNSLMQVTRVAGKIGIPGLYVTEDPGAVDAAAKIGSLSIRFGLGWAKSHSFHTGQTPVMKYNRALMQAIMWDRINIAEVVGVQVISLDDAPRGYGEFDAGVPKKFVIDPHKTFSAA
G9a inh-2: inhibits human G9a histone lysine methyltransferase, hit confirmation; AID 588344; Potency, µM, hits mostly inhibitors; 89% of 370 active; G9a H3K9 monomethylation, AlphaScreen, 2 h; shares compounds with JMJD2A Tudor; note: nearly all actives have a fitted effect of over 65% in size
GLS hit conf: confirmation of human glutaminase inhibitors; shares compounds with GLS inh; biochemical glutaminase enzyme inhibition assay; Potency, µM (series often up to 46.1 µM), usual class: inhibitors; 35 tested, under 10 active; AID 624261; calls by dose curve
GLS HRP counter: coupled enzyme interference in glutaminase inhibitor counterscreen | shares compounds with GLS inh | HRP/glutamate oxidase coupled Amplex Red fluorescence counterscreen | activity change, negative = inhibition, % at 46.1 µM | 35 tested, under 10 active | AID 624262
HEK293 tox: reduces HEK-293 viability in glutaminase inhibitor counter-screen | shares compounds with GLS inh | 35 tested, under 10 active | HEK-293 viability, CellTiter-Glo luminescence, 24 h | activity change, negative = cytotoxicity, % at 46.1 µM | AID 624264
Large screens that a line does not name were inactive (follow-up assays come after a bar, where shown). The list is not random: actives were taken first. Their share in the collection is about 10%. Unless noted, calls come from the whole dose curve; as a rule, active = well fitted curve in the direction sought with a large enough effect; inconclusive = small, poorly fitted or top-dose-only effect, or another doubt; inactive = no such curve, though single readings can be large; an effect the other way counts as inactive or inconclusive.

Fc1ccccc1COc1ccc(Br)cc1CNCC1CCCO1 (configuration not stated)	BAZ2B inh inconclusive (no result: G9a inh-1)
Oc1c(C(Nc2nccs2)c2ccc(C(F)(F)F)cc2)ccc2cccnc12 (configuration not stated)	JMJD2A Tudor 45µM (no result: L3MBTL1 inh) | JMJD2E inh 22µM | FDH inh inactive
CCOC(=O)c1ccc(NC(=O)CC2Sc3ncnn3C2=O)cc1 (configuration not stated)	G9a inh-1 2.2µM, JMJD2A Tudor 7.9µM, HP1b binding inh inconclusive | JMJD2E inh 2µM | FDH inh 0.16µM | G9a inh-2 0.56
COc1ccccc1NS(=O)(=O)c1cc(N)ccc1N1CCCC1	GLS inh inconclusive, JMJD2A Tudor inconclusive, HP1b binding inh 14µM (no result: G9a inh-1, BAZ2B inh) | GLS hit conf inactive | GLS HRP counter inconclusive | HEK293 tox inactive
Cc1ccc(CNc2ccc3c(c2)ncn3C)cc1	G9a inh-1 0.71µM, BAZ2B inh inconclusive, GLS inh inconclusive, JMJD2A Tudor inconclusive | G9a inh-2 8.9
Cc1ccc(NC(=O)CC2SC3=NCCCN3C2=O)c(C)c1 (configuration not stated)	G9a inh-1 0.71µM (no result: L3MBTL1 inh) | G9a inh-2 4.5
COc1ccccc1N(C)S(=O)(=O)c1ccc(C(=O)OCC(=O)N(C)c2ccccc2)cc1	GLS inh 7.1µM (no result: BAZ2B inh) | GLS hit conf inactive | GLS HRP counter inactive | HEK293 tox inactive
Cc1ccc(S(=O)(=O)Nc2cc(C)c(O)c(Sc3n[nH]c(C)n3)c2)cc1	G9a inh-1 7.1µM, GLS inh 10µM, JMJD2A Tudor 11µM, HP1b binding inh inconclusive (no result: L3MBTL1 inh) | GLS hit conf inconclusive | GLS HRP counter inconclusive | HEK293 tox inactive
COc1cccc(/C=C2/Sc3ccc(C(=O)NCCN4CCCC4)cc3NC2=O)c1	G9a inh-1 inconclusive, BAZ2B inh inconclusive (no result: L3MBTL1 inh)
COc1ccccc1NC(=O)C1=C(C)Nc2c(C(=O)Nc3cccc(C)c3)cnn2C1c1ccccc1Cl (configuration not stated)	none (no result: L3MBTL1 inh)
CCn1nnnc1NCc1ccc(SC)cc1	none
Cc1ccc(C)c(NC(=O)c2cnc3sc(N4CCOCC4)nn3c2=O)c1	none (no result: L3MBTL1 inh)
CCOC(=O)N1CCc2c(sc(NCc3cccs3)c2C(=O)Nc2ccc(OC)cc2OC)C1	G9a inh-1 2.8µM, BAZ2B inh inconclusive, JMJD2A Tudor 3.2µM (no result: L3MBTL1 inh) | G9a inh-2 3.6
FC(F)(F)c1ccccc1-c1ccc2ncnc(NCc3cccs3)c2c1	none (no result: BAZ2B inh, L3MBTL1 inh, GLS inh, JMJD2A Tudor, HP1b binding inh)
CC(C)C(=O)N1c2ncnn2C2(CCCCC2)[C@@H]2CCCC[C@@H]21	none (no result: L3MBTL1 inh)
Cc1cccc(OCCn2c(S(=O)(=O)O)nc3ccccc32)c1	none (no result: G9a inh-1)
CCN(CC)S(=O)(=O)c1ccc(NS(=O)(=O)c2cccc(C)c2)cc1	GLS inh inconclusive | GLS hit conf inactive | GLS HRP counter inactive | HEK293 tox inactive
C/C(=N/Nc1ncc(C(F)(F)F)cc1Cl)c1ccncc1	none
S=c1[nH]nc(-c2ccncc2)n1/N=C/c1cn(-c2ccccc2)nc1-c1ccc(Cl)cc1	none (no result: L3MBTL1 inh)
O=C(Cc1ccc(Cl)cc1)NNS(=O)(=O)c1ccc([N+](=O)[O-])cc1	none
Clc1ccc(Cn2c3c(c4ccccc42)CCc2cc4ccccc4nc2-3)cc1	none (no result: G9a inh-1, BAZ2B inh, L3MBTL1 inh, GLS inh)
CCn1c2ccccc2c2cc(CN3CCN(Cc4cc(OC)c(O)c(OC)c4)CC3)ccc21	G9a inh-1 0.71µM, BAZ2B inh 22µM, JMJD2A Tudor 11µM, HP1b binding inh inconclusive (no result: L3MBTL1 inh) | G9a inh-2 18
CC(=O)c1cccc(N2C(=O)CN(S(C)(=O)=O)CC2(C)C(=O)NC2CCCC2)c1 (configuration not stated)	none (no result: L3MBTL1 inh)
O=C(CC1Sc2ncnn2C1=O)Nc1ccc(Cl)cc1 (configuration not stated)	G9a inh-1 2.5µM, JMJD2A Tudor inconclusive | JMJD2E inh 2µM | FDH inh 0.25µM | G9a inh-2 inconclusive
COCCCn1c(SCC(=O)Nc2ccccc2OC)nc2c(sc3ccccc32)c1=O	none (no result: L3MBTL1 inh)
Cc1ccc(N2C(=O)CSC23C(=O)N(CC(=O)Nc2ccc(C)cc2C)c2ccccc23)cc1 (configuration not stated)	none (no result: L3MBTL1 inh)
COc1ccc(NC(=O)CC2Sc3ncnn3C2=O)cc1 (configuration not stated)	G9a inh-1 1.4µM, JMJD2A Tudor inconclusive | JMJD2E inh 3.2µM | FDH inh 0.28µM | G9a inh-2 0.63
COc1ccc(Cl)cc1NC(=O)c1c(NCc2cccnc2)sc2c1CCCC2	G9a inh-1 inconclusive, BAZ2B inh inconclusive, JMJD2A Tudor inconclusive (no result: L3MBTL1 inh) | G9a inh-2 1.8
O=C(NNC(=S)NCc1ccco1)c1cccs1	G9a inh-1 inconclusive, JMJD2A Tudor inconclusive
O=C(COc1cccc2ccccc12)NNC(=O)Nc1ccccc1	G9a inh-1 inconclusive
Cc1ccc(CN2C(=O)c3ccccc3S(=O)(=O)c3ccc(C(=O)OCC4CCCO4)cc32)cc1 (configuration not stated)	none (no result: L3MBTL1 inh)
O=C(COc1ccc(Cl)cc1)Nc1nnc(S(=O)(=O)N2CCc3ccccc32)s1	G9a inh-1 0.89µM, BAZ2B inh inconclusive, JMJD2A Tudor inconclusive (no result: L3MBTL1 inh) | G9a inh-2 45
CN(C)c1ccc(NC(=O)CCCc2ccccc2)cc1	G9a inh-1 1.3µM, BAZ2B inh 45µM, JMJD2A Tudor inconclusive, HP1b binding inh inconclusive | G9a inh-2 2.5
O=C(CSc1ncn[nH]1)c1cccc([N+](=O)[O-])c1	G9a inh-1 25µM, JMJD2A Tudor 28µM | JMJD2E inh 10µM | FDH inh 0.89µM
CC(=O)N=C1SC2CS(=O)(=O)CC2N1c1ccc(-c2nc3ccc(C)cc3s2)cc1 (configuration not stated)	none (no result: GLS inh, JMJD2A Tudor, HP1b binding inh)
CCn1c2ccccc2c2cc(CN3CCN(Cc4ccc(Cl)cc4)CC3)ccc21	G9a inh-1 0.5µM, BAZ2B inh 16µM, JMJD2A Tudor 7.9µM, HP1b binding inh inconclusive (no result: L3MBTL1 inh) | G9a inh-2 22
CN(C)c1ccc(NC(=O)COC(=O)CCC(=O)c2ccc(F)cc2)cc1	G9a inh-1 2.5µM, BAZ2B inh inconclusive, JMJD2A Tudor inconclusive (no result: L3MBTL1 inh) | G9a inh-2 7.1
